# Measurements from the supplement of paper PMC8728848.
# About 410 targets per protein were measured; listed, in parts, are those with the strongest signals and a random draw of the rest.
# Key:
# Assay in all cases: glycan array binding signal (z-score within array); higher = stronger binding
# Settings in all cases: glycan notation: IUPAC condensed, linker removed
# [1] = target: Fuc(a1-2)Gal(b1-3)GalNAc(b1-4)[Neu5Ac(a2-3)]Gal(b1-4)Glc
# Outline: (§1)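 Glycan array data were curated from 3228 arrays in the Consortium for Functional Glycomics database and kept only where the protein sequence was available. Glycan names were converted to IUPAC-condensed notation, and columns mapping to the same glycan were averaged. The binding signal is a within-array Z-score, averaged across arrays of the same protein sequence at different concentrations or buffers and across linkers. Negative Z-scores can be read as non-binding.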
# [2] = target: Fuc(a1-2)Gal(b1-3)[Fuc(a1-4)]GlcNAc
# Outline: as §1
# [3] = target: Fuc(a1-2)Gal(b1-3)[Fuc(a1-4)]GlcNAc(b1-2)Man(a1-3)[Fuc(a1-2)Gal(b1-3)[Fuc(a1-4)]GlcNAc(b1-2)Man(a1-6)]Man(b1-4)GlcNAc(b1-4)GlcNAc
# Outline: as §1
# Fuc(a1-2)Gal(b1-4)Glc6S = target: Fuc(a1-2)Gal(b1-4)Glc6S
# Outline: as §1
# [4] = target: Fuc(a1-2)Gal(b1-4)GlcNAc(b1-3)Gal(b1-4)GlcNAc(b1-3)Gal(b1-4)GlcNAc
# Outline: as §1
# [5] = target: Fuc(a1-2)Gal(b1-4)[Fuc(a1-3)]GlcNAc(b1-3)[Neu5Ac(a2-6)Gal(b1-4)GlcNAc(b1-6)]Gal(b1-4)Glc
# Outline: as §1
# [6] = target: Fuc(a1-2)Gal6S(b1-4)Glc6S
# Outline: as §1
# [7] = target: Fuc(a1-2)[Gal(a1-3)]Gal(b1-3)GlcNAc
# Outline: as §1
# [8] = target: Fuc(a1-2)[Gal(a1-3)]Gal(b1-3)GlcNAc(b1-3)GalNAc
# Outline: as §1
# [9] = target: Fuc(a1-2)[Gal(a1-3)]Gal(b1-4)GlcNAc(b1-2)Man(a1-3)[Fuc(a1-2)[Gal(a1-3)]Gal(b1-4)GlcNAc(b1-2)Man(a1-6)]Man(b1-4)GlcNAc(b1-4)GlcNAc
# Outline: as §1
# [10] = target: Fuc(a1-2)[Gal(a1-3)]Gal(b1-4)GlcNAc(b1-6)GalNAc
# Outline: as §1
# [11] = target: Fuc(a1-2)[GalNAc(a1-3)]Gal(b1-3)GlcNAc
# Outline: as §1
# [12] = target: Fuc(a1-3)[Gal(b1-4)]GlcNAc(b1-4)Gal(b1-4)[Fuc(a1-3)]GlcNAc(b1-4)Gal(b1-4)[Fuc(a1-3)]GlcNAc
# Outline: as §1
# Gal(a1-2)Gal = target: Gal(a1-2)Gal
# Outline: as §1
# Gal(b1-3)GalNAc = target: Gal(b1-3)GalNAc
# Outline: as §1
# Gal(b1-3)GlcNAc = target: Gal(b1-3)GlcNAc
# Outline: as §1
# [13] = target: Gal(b1-3)GlcNAc(b1-3)Gal(b1-4)GlcNAc(b1-6)[Gal(b1-3)GlcNAc(b1-3)]Gal(b1-4)Glc
# Outline: as §1
# [14] = target: Gal(b1-3)GlcNAc(b1-3)Gal(b1-4)[Fuc(a1-3)]GlcNAc(b1-6)[Gal(b1-3)GlcNAc(b1-3)]Gal(b1-4)Glc
# Outline: as §1
# [15] = target: Gal(b1-4)GalNAc(b1-3)[Fuc(a1-2)]Gal(b1-4)GlcNAc
# Outline: as §1
# [16] = target: Gal(b1-4)GlcNAc(b1-2)Man(a1-3)[Gal(b1-4)GlcNAc(b1-2)][GlcNAc(b1-4)]Man(b1-4)GlcNAc(b1-4)GlcNAc
# Outline: as §1
# [17] = target: Gal(b1-4)GlcNAc(b1-2)Man(a1-3)[GlcNAc(b1-2)Man(a1-6)]Man(b1-4)GlcNAc(b1-4)GlcNAc
# Outline: as §1
# [18] = target: Gal(b1-4)GlcNAc(b1-2)Man(a1-6)Man(b1-4)GlcNAc(b1-4)GlcNAc
# Outline: as §1
# [19] = target: Gal(b1-4)GlcNAc(b1-2)Man(a1-6)[GlcNAc(b1-2)Man(a1-3)]Man(b1-4)GlcNAc(b1-4)GlcNAc
# Outline: as §1
# [20] = target: Gal(b1-4)GlcNAc(b1-3)Gal(b1-4)GlcNAc
# Outline: as §1
# [21] = target: Gal(b1-4)GlcNAc(b1-3)Gal(b1-4)GlcNAc(b1-3)Gal(b1-4)GlcNAc
# Outline: as §1
# [22] = target: Gal(b1-4)GlcNAc(b1-3)Gal(b1-4)[Fuc(a1-3)GlcNAc(b1-6)]Gal(b1-4)Glc
# Outline: as §1
# Gal3S(b1-4)GlcNAc6S = target: Gal3S(b1-4)GlcNAc6S
# Outline: as §1
# Gal3S4S(b1-4)GlcNAc = target: Gal3S4S(b1-4)GlcNAc
# Outline: as §1
# Gal6S(b1-4)GlcNAc6S = target: Gal6S(b1-4)GlcNAc6S
# Outline: as §1
# [23] = target: GalNAc(b1-3)Gal(a1-4)Gal(b1-4)GlcNAc(b1-3)Gal(b1-4)Glc
# Outline: as §1
# GalNAc4S6S(b1-4)GlcNAc = target: GalNAc4S6S(b1-4)GlcNAc
# Outline: as §1
# GlcA(b1-3)GlcNAc = target: GlcA(b1-3)GlcNAc
# Outline: as §1
# [24] = target: GlcNAc(b1-3)[GlcNAc(b1-4)][GlcNAc(b1-6)]GlcNAc
# Outline: as §1
# Kdn(a2-3)Gal(b1-3)GalNAc = target: Kdn(a2-3)Gal(b1-3)GalNAc
# Outline: as §1
# Kdn(a2-3)Gal(b1-3)GlcNAc = target: Kdn(a2-3)Gal(b1-3)GlcNAc
# Outline: as §1
# [25] = target: Neu5Ac(a2-3)Gal(b1-3)GalNAc6S
# Outline: as §1
# [26] = target: Neu5Ac(a2-3)Gal(b1-4)GlcNAc(b1-2)Man(a1-3)[Neu5Ac(a2-3)Gal(b1-4)GlcNAc(b1-2)Man(a1-6)]Man(b1-4)GlcNAc(b1-4)[Fuc(a1-6)]GlcNAc
# Outline: as §1
# [27] = target: Neu5Ac(a2-3)Gal(b1-4)GlcNAc(b1-3)Gal(b1-4)[Fuc(a1-3)]GlcNAc
# Outline: as §1
# [28] = target: Neu5Ac(a2-6)Gal(b1-4)GlcNAc(b1-2)Man(a1-3)[Gal(b1-4)GlcNAc(b1-2)Man(a1-6)]Man(b1-4)GlcNAc(b1-4)GlcNAc
# Outline: as §1
# [29] = target: Neu5Ac(a2-6)Gal(b1-4)GlcNAc(b1-2)Man(a1-3)[GlcNAc(b1-2)Man(a1-6)]Man(b1-4)GlcNAc(b1-4)GlcNAc
# Outline: as §1
# [30] = target: Neu5Ac(a2-6)GlcNAc(b1-4)GlcNAc
# Outline: as §1
# [31] = target: Neu5Ac(b2-6)Gal(b1-4)GlcNAc
# Outline: as §1
# Neu5Gc(a2-6)GalNAc = target: Neu5Gc(a2-6)GalNAc
# Outline: as §1
binder,measurement,setting,value
"PRKCE (Homo sapiens), Q02156 (protein) MVVFNGLLKIKICEAVSLKPTAWSLRHAVGPRPQTFLLDPYIALNVDDSRIGQTATKQKTNSPAWHDEFVTDVCNGRKIELAVFHDAPIGYDDFVANCTIQFEELLQNGSRHFEDWIDLEPEGRVYVIIDLSGSSGEAPKDNEERVFRERMRPRKRQGAVRRRVHQVNGHKFMATYLRQPTYCSHCRDFIWGVIGKQGYQCQVCTCVVHKRCHELIITKCAGLKKQETPDQVGSQRFSVNMPHKFGIHNYKVPTFCDHCGSLLWGLLRQGLQCKVCKMNVHRRCETNVAPNCGVDARGIAKVLADLGVTPDKITNSGQRRKKLIAGAESPQPASGSSPSEEDRSKSAPTSPCDQEIKELENNIRKALSFDNRGEEHRAASSPDGQLMSPGENGEVRQGQAKRLGLDEFNFIKVLGKGSFGKVMLAELKGKDEVYAVKVLKKDVILQDDDVDCTMTEKRILALARKHPYLTQLYCCFQTKDRLFFVMEYVNGGDLMFQIQRSRKFDEPRSRFYAAEVTSALMFLHQHGVIYRDLKLDNILLDAEGHCKLADFGMCKEGILNGVTTTTFCGTPDYIAPEILQELEYGPSVDWWALGVLMYEMMAGQPPFEADNEDDLFESILHDDVLYPVWLSKEAVSILKAFMTKNPHKRLGCVASQNGEDAIKQHPFFKEIDWVLLEQKKIKPPFKPRIKTKRDVNNFDQDFTREEPVLTLVDEAIVKQINQEEFKGFSYFGEDLMP",glycan array binding signal (z-score),[1],-0.414
same,glycan array binding signal (z-score),[2],-0.08
same,glycan array binding signal (z-score),[3],3.82
same,glycan array binding signal (z-score),Fuc(a1-2)Gal(b1-4)Glc6S,0.01
same,glycan array binding signal (z-score),[4],-0.376
same,glycan array binding signal (z-score),[5],-0.275
same,glycan array binding signal (z-score),[6],3.89
same,glycan array binding signal (z-score),[7],-0.168
same,glycan array binding signal (z-score),[8],0.498
same,glycan array binding signal (z-score),[9],-0.355
same,glycan array binding signal (z-score),[10],4.32
same,glycan array binding signal (z-score),[11],-0.107
same,glycan array binding signal (z-score),[12],-0.315
same,glycan array binding signal (z-score),Gal(a1-2)Gal,0.035
same,glycan array binding signal (z-score),Gal(b1-3)GalNAc,-0.389
same,glycan array binding signal (z-score),Gal(b1-3)GlcNAc,-0.364
same,glycan array binding signal (z-score),[13],-0.234
same,glycan array binding signal (z-score),[14],-0.277
same,glycan array binding signal (z-score),[15],0.061
same,glycan array binding signal (z-score),[16],-0.146
same,glycan array binding signal (z-score),[17],2.61
same,glycan array binding signal (z-score),[18],-0.31
same,glycan array binding signal (z-score),[19],1.3
same,glycan array binding signal (z-score),[20],-0.365
same,glycan array binding signal (z-score),[21],0.155
same,glycan array binding signal (z-score),[22],-0.176
same,glycan array binding signal (z-score),Gal3S(b1-4)GlcNAc6S,6.34
same,glycan array binding signal (z-score),Gal3S4S(b1-4)GlcNAc,8.77
same,glycan array binding signal (z-score),Gal6S(b1-4)GlcNAc6S,3.2
same,glycan array binding signal (z-score),[23],-0.217
same,glycan array binding signal (z-score),GalNAc4S6S(b1-4)GlcNAc,-0.211
same,glycan array binding signal (z-score),GlcA(b1-3)GlcNAc,-0.247
same,glycan array binding signal (z-score),[24],4.39
same,glycan array binding signal (z-score),Kdn(a2-3)Gal(b1-3)GalNAc,-0.132
same,glycan array binding signal (z-score),Kdn(a2-3)Gal(b1-3)GlcNAc,-0.38
same,glycan array binding signal (z-score),[25],-0.364
same,glycan array binding signal (z-score),[26],-0.386
same,glycan array binding signal (z-score),[27],-0.192
same,glycan array binding signal (z-score),[28],0.571
same,glycan array binding signal (z-score),[29],3.58
same,glycan array binding signal (z-score),[30],-0.318
same,glycan array binding signal (z-score),[31],-0.121
same,glycan array binding signal (z-score),Neu5Gc(a2-6)GalNAc,-0.342
